From PubChem BioAssay
This is a sample that favours compounds with a hit; in the whole collection about 2.4% have one here.
LT uptake inh: anthrax lethal toxin internalization inhibition | Cells, anthrax lethal toxin internalization, FRET ratio (460/530) | Potency, µM (titrated, usually from 40 µM), inactives show at the top dose activity change, negative = inhibition, most hits filed as inhibitors | 0.67% of 70,000 active; note: % is set by controls: 0 for no effect and ±100 for the full control effect; nearly all actives have a fitted effect of over 50% in size
SmPrx2 inh: blocks S. mansoni peroxiredoxin 2 enzymatic activity; 0.07% of 65,000 active; AID 448; S. mansoni Prx2 activity coupled to TGR/GSH (TGR is thioredoxin glutathione reductase), NADPH fluorescence loss, qHTS; Potency, µM
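Enzyme mix: 100 uM NADPH, 25 nM TGR, 700 uM GSH, 50 nM Prx2 in 100 mM phosphate pH 7.4, 10 mM EDTA, 0.01% Tween-20. 15 min RT with compound; NADPH/GSH added, H2O2 starts reaction; NADPH fluorescence read 8 min.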
AmpC det inh: inhibitors of E. coli AmpC beta-lactamase with detergent; Potency, µM (doses to about 28.7 µM), for the others: at the top dose activity change, negative = inhibition; purified AmpC, nitrocefin hydrolysis with detergent; 0.09% of 71,000 active; P00811; active = well fitted curve in the direction sought with a large enough effect; inconclusive = small, poorly fitted or top-dose-only effect; note: % is set by controls: 0 for no effect and ±100 for the full control effect
Target sequence (P00811 whole entry, looked up): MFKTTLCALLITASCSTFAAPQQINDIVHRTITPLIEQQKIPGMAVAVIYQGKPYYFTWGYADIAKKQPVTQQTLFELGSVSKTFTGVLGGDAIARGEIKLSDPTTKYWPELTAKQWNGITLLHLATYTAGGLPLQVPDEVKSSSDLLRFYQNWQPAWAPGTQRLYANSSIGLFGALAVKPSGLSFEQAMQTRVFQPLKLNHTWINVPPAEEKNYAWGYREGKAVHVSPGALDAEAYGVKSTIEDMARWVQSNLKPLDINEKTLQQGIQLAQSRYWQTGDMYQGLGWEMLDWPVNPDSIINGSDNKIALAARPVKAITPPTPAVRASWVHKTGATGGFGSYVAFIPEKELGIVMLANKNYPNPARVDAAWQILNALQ
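E. coli AmpC (5.3 nM) in 20 mM phosphate pH 7.0 with 0.01% Triton X-100, preincubated 15 min RT with compound; nitrocefin (2 uL of 800 uM stock) hydrolysis followed by 480 nm absorbance every 20 s over 4 min.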
AmpC nodet inh: blocks E. coli AmpC beta-lactamase in absence of detergent; 1.8% of 71,000 active; Potency, µM (highest dose often 28.7 µM), without a hit: at the highest dose activity change, negative = inhibition; P00811; AmpC nitrocefin hydrolysis, absorbance 480 nm, no detergent; AID 585; note: % of control where 0% means no effect
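Enzyme, pH 7.0 phosphate. Compound titrations were pre-incubated with AmpC for 15 min at room temperature before nitrocefin (stock 800 uM) addition; product formation was recorded at 480 nm every 20 s for 4 min.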
Numbers without * were called inactive; ? = inconclusive; . = not tested or not shown; [ ] = remark or other dose. Unless noted, calls come from the whole dose curve. Potency is the fitted concentration of half-maximal effect.

SMILES	LT uptake inh	SmPrx2 inh	AmpC det inh	AmpC nodet inh
CCOC(=O)CN(C(=O)CSc1nnc(CNc2ccc(F)cc2)o1)c1ccccc1	-6%	>57	4%	53%
COc1ccc(N(C)C(=O)c2ccc3snnc3c2)cc1	-4%	>57	11%	4µM*[single pt active]
Cc1nn2c(-c3ccccc3)c(-c3ccccc3)nc2[nH]c1=O	?	>57	10%	3%
Cc1noc(C)c1S(=O)(=O)N1CCCC(C(=O)N2CCN(C3CCCCC3)CC2)C1 (stereo not drawn)	2%	>57	12%	4µM*[single pt active]
Cc1c(C(=O)N2CCCC2)oc2c1-c1[nH]ncc1CC2	6%	>57	10%	4µM*[single pt active]
CCn1c(=O)c2ccccc2n2c(SCC(=O)NCc3cccs3)nnc12	-6%	>57	14%	0%
COc1ccc(-c2cnc(SCC(=O)Nc3ccc4c(c3)OCO4)n2Cc2ccco2)cc1	?	>57	-3%	-11%
O=C(Nc1cc(NC(=O)c2ccccc2)c(C(=O)O)cc1C(=O)O)c1ccccc1	4%	.	.	.
CN(C)c1oc(-c2ccccc2Cl)nc1C#N	1%	.	-6%	1%
Cn1c(=O)c(=O)n(C)c2cc(S(=O)(=O)N3CCOCC3)ccc21	-7%	>57	-2%	-16%
Fc1cccc2sc(Nc3nnc(-c4ccccc4)o3)nc12	-2%	>57	-1%	13µM*[single pt active]
COc1ccc(-c2oc3cc(OC)c(OC(C)=O)c(OC)c3c(=O)c2OC)cc1OC(C)=O	?	37*	0%	18%
O=C(NCCCn1ccnc1)c1ccc2c(c1)OCCO2	2%	>57	-1%	5%
Clc1cccc(Cl)c1C(Nc1nncs1)Nc1nncs1	7%[8 µM]	>57	-6%[5.75 µM]	14%[5.75 µM]
O=C(CN1CCN(c2ccc(F)cc2)CC1)Nc1nnc(-c2ccccc2)s1	1%	>57	0%	16µM*[single pt active]
CN(CCc1ccc(Cl)c(Cl)c1)[C@H]1CCCC[C@H]1N1CCCC1	25µM*	>57	-6%	42%
O=C(CSc1nnnn1-c1ccccc1)Nc1nsc(-c2ccc(Cl)cc2)n1	-14%	>57	0%	10µM*[single pt active]
O=C(c1ccc2nc(-c3ccco3)c(-c3ccco3)nc2c1)N1CCC2(CC1)OCCO2	?	>57	-4%	61%
N=C(N)n1cc(/C=N\N=C(N)N)cn1	-8%[8 µM]	>57	-1%[5.75 µM]	-1%[5.75 µM]
O=C1NC(=O)C2(Cc3ccccc3N3CCCC32)C(=O)N1c1ccccc1 (stereo not drawn)	.	>57	-2%	18%
CCCCN(CC)CCNc1c(NC2CCN(C(=O)OCC)CC2)c(=O)c1=O	-16%	>57	14%	4µM*[single pt active]
Cc1cc(NC(=O)C2CC(c3ccc(F)cc3)=NO2)no1 (stereo not drawn)	-23%	>57	11%	4µM*[single pt active]
CCN1CC2=C(OC(N)=C(C#N)C2c2cccs2)/C(=C/c2cccs2)C1 (stereo not drawn)	-4%	>57	10%	48%
COc1cc(C(=O)OCC(=O)Nc2cc(C)on2)ccc1OCc1ccccc1Cl	2%	>57	-2%	13µM*
COc1ccccc1NC(=O)Cn1c(=O)n2nc(C)nc2c2ccccc21	-3%	>57	7%	26%
SMILES	LT uptake inh	SmPrx2 inh	AmpC det inh	AmpC nodet inh
Cc1cc(NC(=O)c2cc(CC(C)C)on2)no1	-17%	>57	12%	4µM*[single pt active]
CC(C)(C)C(=O)OCC1OC(n2cnc(C(N)=O)n2)C(O)C1O (stereo not drawn)	6%	>57	-3%	-4%
Cc1cccc(NC(=O)CN2C(=O)COc3ccc(Cl)cc32)c1	?	>57	24%	-20%
Cn1c(Cn2c(=O)sc3ccccc32)nnc1SCC(=O)N1CCCc2ccccc21	-9%	>57	13%	4µM*[single pt active]
COc1ccc(Cl)cc1NC(=O)Cn1c(=O)n2nc(C)nc2c2ccccc21	-4%	>57	11%	4µM*[single pt active]
c1ccc2occc2c1	-6%	.	10%	0%
N#CCc1nc2n(n1)Cc1ccccc1-2	-4%	>57	-3%	-6%
CN1CCc2c(sc3c2C(=O)NC(c2cccc(OC(=O)c4cccs4)c2)N3)C1 (stereo not drawn)	?	>57	12%	3.2µM*[single pt active]
COc1ccc(NC(=O)CC2Oc3ccccc3NC2=O)cc1 (stereo not drawn)	-5%	>57	9%	4µM*[single pt active]
O=C(O)c1ccc(NC(=O)C2C3CCC(C3)C2C(=O)O)cc1 (stereo not drawn)	-6%	>57	-2%	-6%
Cc1cc(C)nc(SCC(=O)c2ccc(O)cc2O)n1	-3%	>57	14%	4µM*[single pt active]
O=C(C1CCCN(S(=O)(=O)c2cccs2)C1)N1CCC(N2CCCCC2)CC1 (stereo not drawn)	8%	>57	31%	4µM*[single pt active]
COc1ccc(C(=O)CSc2nnc(-c3cc4ccccc4cc3O)n2Cc2ccco2)cc1	?	>57	15%	10µM*
Cn1nc(-c2ccc(Cl)cc2)c2cc(C(=O)N3CCN(c4ccccn4)CC3)sc21	?	>57	7%	4µM*[single pt active]
COCCNC(=O)c1cc(Br)ccc1Cl	3%	>57	16%	-12%
COC(=O)C(C)Sc1nnc(Cc2cc(=O)[nH]c(=O)[nH]2)n1-c1ccc(OC)cc1 (stereo not drawn)	-12%	>57	13%	4µM*[single pt active]
Oc1ccc(CN2CCN(Cc3ccccc3)CC2)c2cccnc12	?	>57	2%	8%
COc1ccc(NC(=O)c2ccc(-c3ccc(-c4noc(C)n4)cc3C)cc2)cc1OCCN(C)C	16µM*	>57	-1%	161%
O=C(NCCN1CCOCC1)c1ccc(CS(=O)(=O)c2ccc(Br)cc2)o1	-3%	>57	-1%	31%
CC(C)Oc1ccc(NC(N)=O)cc1	?	>57	-2%	20%
COC1=Cc2c(ccc3ccc(=O)oc23)OC1(C)C	?	.	10%	14%
Cc1c(NC(=O)C(C)N2C(=O)C3C4C=CC(C4)C3C2=O)c(=O)n(-c2ccccc2)n1C (stereo not drawn)	3%	>57	8%	-8%
Oc1ccc(Cl)cc1-c1cc(-c2ccccc2)n[nH]1	?	>57	19%	4µM*[single pt active]
COc1cccc(NC(=O)C2CCCN(S(=O)(=O)c3cccc4cccnc34)C2)c1 (stereo not drawn)	-30%	>57	10%	18%
COc1ccc2nc3sc(C(=O)NCc4cccs4)c(N)c3cc2c1	2%	>57	28%	13µM*
SMILES	LT uptake inh	SmPrx2 inh	AmpC det inh	AmpC nodet inh
C[N+](C)(C)CCC(=O)c1cccc2ccccc12	25µM*	>57	-3%	0%
Oc1ccc(Cl)cc1Cc1cc(Cl)cc(Cc2cc(Cl)ccc2O)c1O	4µM*	>57	2%[5.75 µM]	-18%[5.75 µM]
c1nc(NCC2CCCO2)c2[nH]cnc2n1 (stereo not drawn)	?	>57	-6%	-3%
CCCCNC(=O)COC(=O)c1cc2c(C)nn(-c3ccccc3)c2s1	.	>57	12%	9%
COc1ccc(N2CSC3=C(C#N)C(c4cc(OC)ccc4OC)CC(=O)N3C2)c(OC)c1 (stereo not drawn)	?	>57	1%	41%
COc1ccc(CN2C(=O)c3ccccc3C2C(=O)NCc2cccnc2)c(OC)c1 (stereo not drawn)	3%	>57	-5%	21%
